Measurements: PubChem BioAssay (NCATS)
Results filed as inconclusive are left out. Active and inactive are the calls of the source. Calls follow the shape of the dose curve; as a rule, active = well fitted curve in the direction sought with a large enough effect; inconclusive = small, poorly fitted or top-dose-only effect, or another doubt; inactive = no such curve, though single readings can be large; an effect the other way counts as inactive or inconclusive.

Experiments:
[1] = BET inhibitor-based combinations targeting novel dependencies in MECOM-rearranged (r) AML: SET-2 cell line (AID 2202231); conditions: SET-2 AML cells viability, CellTiter-Glo luminescence, 48 h; viability: stronger effect = lower value, concentration not given here; also: nearly all actives have a fitted effect of over 35% in size;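 as to viability: plate controls were DMSO treated cells for no effect and wells without cells for full effect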
In short: (§1)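 Cells were plated at 500 per well and exposed to an 11-point dose series of each drug for 48 hr. Viability was measured by CellTiter-Glo luminescence, normalized to DMSO and empty-well controls, and summarized as AUC and per-cell-line Z-AUC.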

[2] = BET inhibitor-based combinations targeting novel dependencies in MECOM-rearranged (r) AML: OCI-AML3 cell line (AID 2202232); conditions: CellTiter-Glo luminescence, 48 h; Potency: OCI-AML3 viability; series mostly up to 46 µM; also: nearly all actives have a fitted effect of over 35% in size
In short: as §1

[3] = BET inhibitor-based combinations targeting novel dependencies in MECOM-rearranged (r) AML: MV-4-11 cell line (AID 2202233); conditions: MV-4-11 AML viability, CellTiter-Glo luminescence, 48 h; series mostly up to 46 µM; also: nearly all actives have a fitted effect of over 45% in size
In short: (§2)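 Activity is given as area under the curve and as Z-AUC, mean-centred within each cell line. It comes from 11-point dose curves normalized to DMSO and empty wells. CellTiter-Glo luminescence was read after 48 hr drug exposure of 500 cells/well.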

[4] = BET inhibitor-based combinations targeting novel dependencies in MECOM-rearranged (r) AML: HNT-34 cell line (AID 2202234); conditions: HNT-34 AML viability, CellTiter-Glo luminescence, 48 h; series mostly up to 46 µM; also: nearly all actives have a fitted effect of over 35% in size
In short: as §2

[5] = BET inhibitor-based combinations targeting novel dependencies in MECOM-rearranged (r) AML: UCSD-AML1 cell line (AID 2202235); conditions: UCSD-AML1 AML cells viability, CellTiter-Glo, 48 h; series mostly up to 46 µM; also: nearly all actives have a fitted effect of over 40% in size
In short: as §2

[6] = BET inhibitor-based combinations targeting novel dependencies in MECOM-rearranged (r) AML: AML-191 cell line (AID 2202236; also: nearly all actives have a fitted effect of over 35% in size); conditions: AML-191 viability, CellTiter-Glo luminescence, 48 h; series mostly up to 46 µM
In short: as §1

[7] = BET inhibitor-based combinations targeting novel dependencies in MECOM-rearranged (r) AML: AML-194 cell line (AID 2202237; also: nearly all actives have a fitted effect of over 40% in size); conditions: AML-194 (MECOM-r AML) viability, CellTiter-Glo, 48 h; series mostly up to 46 µM
In short: as §1
Potency is read from the fitted curve at half-maximal effect.

COC(=O)Nc1nc2ccc(C(=O)c3ccccc3)cc2[nH]1
active: Potency [1] 833 nM | Potency [2] 590 nM | Potency [3] 525 nM | Potency [4] 263 nM | Potency [5] 296 nM | Potency [6] 263 nM | Potency [7] 332 nM

CC1(C)S[C@H]2[C@H](NC(=O)[C@@H](N)c3ccc(O)cc3)C(=O)N2[C@H]1C(=O)O
inactive: viability [1] 99.7% | Potency [2] | Potency [3] | Potency [4] | Potency [5] | Potency [6] | Potency [7]

CC[C@@H](Oc1cccc(CN(CCCOc2ccc(OC)cc2)c2nc3ccccc3o2)c1)C(=O)O
inactive: viability [1] 110% | Potency [2] | Potency [3] | Potency [4] | Potency [5] | Potency [6] | Potency [7]

CN1C(C(=O)Nc2ccccn2)=C(O)c2sccc2S1(=O)=O
inactive: viability [1] 113% | Potency [2] | Potency [3] | Potency [4] | Potency [5] | Potency [6] | Potency [7]

CC(C)(O)c1coc(S(=O)(=O)NC(=O)Nc2c3c(cc4c2CCC4)CCC3)c1
inactive: viability [1] 126% | Potency [2] | Potency [3] | Potency [4] | Potency [5] | Potency [6] | Potency [7]

C[C@@H]1C(=O)OC2[C@H](O)[C@]34[C@H]5C[C@@H](C(C)(C)C)[C@]36[C@@H](OC(=O)[C@@H]6O)O[C@@]4(C(=O)O5)[C@]21O (some centres undefined)
inactive: viability [1] 115% | Potency [2] | Potency [3] | Potency [4] | Potency [5] | Potency [6] | Potency [7]

CCS(=O)(=O)Nc1ccc2[nH]c(O)c(C(=Nc3ccc(CN4CCCCC4)cc3)c3ccccc3)c2c1
active: Potency [1] 2630 nM | Potency [2] 235 nM | Potency [3] 29.5 nM | Potency [4] 148 nM | Potency [5] 833 nM | Potency [6] 66.1 nM | Potency [7] 93.4 nM
